In the library only some 1.9% were active in any assay of this set; here they are far more common.
GRK2 inh: inhibitors of human GRK2 displacing RNA aptamer | P25098 | bead flow cytometry, FAM-aptamer displacement from GRK2 | inhibition of aptamer binding, % at 10 µM | 330,000 compounds, 0.59% hits;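 active means inhibition of aptamer binding above 40%, roughly 3 SD of noise, on plates passing a quality check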;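 further: median bead fluorescence of bound FAM aptamer so fluorescent compounds give negative values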
eIF4H inh: inhibitors of RNA binding by human eIF4H | Q15056 | eIF4H fluorescence polarization binding assay | inhibition, % at 35 µM | 290,000 compounds, 0.94% hits | AID 2012;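 further: calls also rest on retests at 20 µM and on dose response follow-up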
PABP1 MLLE inh: blocks PAM2 peptide binding to the PABP1 MLLE domain; inhibition, % at 20 µM; 360,000 compounds, 0.36% hits; GST-MLLE / FITC-PAM2 fluorescence polarization; P11940; in the data active means inhibition above about 35%, passing the limit was not always enough;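 further: plate controls were DMSO wells with GST-MLLE for no effect and wells lacking GST-MLLE protein for full effect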
PERK inhibitor: blocks human PERK kinase | AID 1416 | Q9NZJ5 | inhibition, % at 5.6 µM | CHO PERK-DD fusion, SEAP luminescence translation reporter | 220,000 compounds, 0.17% hits;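 active means inhibition above the mean inhibition of all tested compounds plus 3 SD, set separately per screening campaign, cut at about 2.9% in these data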;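 further: PERK kinase domain activated by AP20187 dimerizer at 100 nM; 0% = DMSO with dimerizer and 100% = rapamycin at 8.4 µM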
PABP FP inh: blocks human PABP binding to poly(A) RNA | fluorescence polarization | AID 2014 | 290,000 compounds, 1% hits | P11940 | inhibition, % at 35 µM;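 further: calls also rest on retests at 20 µM and on dose response follow-up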
* = called active by the depositor; u = inconclusive; x = not tested or not shown; + = active, no number. Unless noted, how the calls were made is not given here.

SMILES	GRK2 inh	eIF4H inh	PABP1 MLLE inh	PERK inhibitor	PABP FP inh
CN1CC(=O)Nc2ccccc2C1=O	1	-4	-9	x	7
Cn1ccc2c(-c3cccc(C=O)c3)cc3c(c21)C1CCC3O1 (stereo not given)	x	x	6	x	x
CC(NC(=O)c1ccccc1F)C12CC3CC(CC(C3)C1)C2 (stereo not given)	2	x	-5	x	x
COC(C(=O)Nc1ccnn1C1CCN(Cc2ccc(C)s2)CC1)c1ccccc1 (stereo not given)	0	-7	-6	x	-6
CCOC(=O)CSC1=C(C#N)C(=O)NC(c2ccc(OC)c(OC)c2)S1 (stereo not given)	1	-7	48*	0	-2
O=C(O)CCN1C(=O)/C(=C/c2ccc(-c3nc4ccccc4s3)o2)SC1=S	16	u	-92	1	u
COC(=O)C1=NN(C(=O)c2cccc(Br)c2)C(O)(c2ccc(Cl)cc2)C1 (stereo not given)	1	58*	-59	2	1
O=C(Nc1nccs1)C(Br)C(Br)c1ccccc1 (stereo not given)	0	-8	-120	x	-4
Fc1ccc(-n2c(-c3ccco3)nc3nc4ccccc4nc32)cc1	0	86*	-32	1	94*
Cc1cccn2c(=O)c3cc(C#N)c(=NC(=O)c4cccs4)n(CC(C)C)c3nc12	5	69	19	-1	32
CC(C)c1nc(SCC(=O)c2ccc(F)cc2)c2ccccc2n1	1	-4	37*	1	5
CC(C)Cc1csc(NC(=O)c2ccc(Br)cc2)c1C(=O)O	1	-4	7	3.2*	-1
CC(C)c1ccc(C2C3CSCC=C3C(C#N)=C(N)C2(C#N)C#N)cc1 (stereo not given)	0	128*	x	-1	120*
COc1ccc2c(c1)c(=O)oc1c(C)c(OCc3cc(C(=O)O)oc3C)ccc12	0	84	2	1	8.0*
CCCCCC(=O)Nc1cccc(C2=NOC3(C2)C[C@H](C(N)=O)N(C(=O)CCCCC)C3)c1 (stereo not given in full)	1	0	-4	x	2
NC(=O)c1ccc[n+](Cc2ccccc2)c1	80*	-4	-2	1	-2
CCCCCOc1ccc(C(=O)Nc2ccc(N3CCOCC3)cc2N2CCOCC2)cc1	2	x	1	x	x
O=C(Oc1ccccc1N1C(=O)C2CCCCC2C1=O)c1ccccc1F (stereo not given)	0	+	9	0	87
COC(=O)CCCC1=CC2=CC(=O)C(C)(OC(=O)c3cccs3)C(=O)C2=CN1CCCOC(C)C (stereo not given)	0	61	13	x	29*
O=C(NCC1CCCO1)c1cccc(NC(=O)c2ccc(Br)cc2)c1 (stereo not given)	5	-5	-1	x	-7
O=C(O)c1ccc(NC2=C(Cl)C(=O)c3ccccc3C2=O)cc1	6	-4	47*	0	9
CC(=O)Nc1ccc(Nc2nc(-c3cc4ccccc4oc3=O)cs2)cc1	2	-6	-60	x	12
CC(=O)c1cccc(NC(=O)/C=C/c2ccc(S(=O)(=O)N3CCOCC3)cc2)c1	96*	x	-5	x	x
COc1ccc(N2CC(C(=O)Nc3ccccc3N3CCCC3)CC2=O)c(OC)c1 (stereo not given)	0	x	-20	x	x
Cc1cccc(N=C2NC(=O)/C(=C/C=C/c3ccco3)S2)c1C	3	85	-18	1	+
SMILES	GRK2 inh	eIF4H inh	PABP1 MLLE inh	PERK inhibitor	PABP FP inh
CC(C)Cc1cc(C(=O)Nc2c(F)cc(F)cc2Br)no1	3	61*	11	0	-8
O=c1[nH]c(=S)[nH]c2c1C(c1ccc(Br)cc1)c1c([nH]c(=S)[nH]c1=O)O2	19	83*	38	x	93*
CC(C)NC(=S)N/N=C1\CCCCc2ccccc21	1	6	2	0	-7
CC(C)(C)c1ccc(C(=O)C2CCCN(C(=O)c3ccccn3)C2)cc1 (stereo not given)	x	-2	1	x	-8
COc1ccccc1-n1c(SCC(=O)Nc2cccc3ccccc23)nc(O)cc1=O	2	-6	7	0	-3
CCN(CC)CCNC(=O)c1ccc(NC(=O)c2cc(-c3ccco3)nc3ccccc23)cc1	0	72	-21	x	3
Oc1ccc(NCc2ccccc2OCc2ccccc2)cc1	0	88*	-8	1	+
Cc1ccc(Oc2ccc(OCC(=O)NC(C)C(=O)O)cc2)cc1 (stereo not given)	0	-3	-7	2	13
C=CCn1c(=O)c2c(nc(-n3nc(C)cc3C)n2C)n(C)c1=O	0	-7	4	x	4
O=C(CSc1ncccn1)NN=C1CCCCCC1	0	82*	1	1	120*
O=C(COc1coc(CN2CCc3ccccc3C2)cc1=O)Nc1ccc(F)cc1F	5	x	1	x	x
